This note sets out measurements from PubChem BioAssay (Tox21).

Unmarked numbers belong to inactive results. Results filed as inconclusive are left out. Active and inactive are the calls of the source. Unless noted, calls come from the whole dose curve; as a rule, active = well fitted curve in the direction sought with a large enough effect in the repeat runs; inconclusive = weak or mixed curves; inactive = no such curve, though single readings can be large; an effect the other way counts as inactive or inconclusive.

Assay [1] in a line: qHTS assay to identify small molecule agonists of the androgen receptor (AR) signaling pathway in the presence of an antagonist - cell viability counter screen (AID 1259379).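 Note: MDA-kb2 human breast cancer cells carrying an MMTV luciferase reporter; nearly all actives have a fitted effect of over 25% in size.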 The conditions noted are these: MDA-kb2 viability, CellTiter-Fluor, 16 h; series mostly up to 92.4 µM. In short, it runs like this: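 Nilutamide-containing (3.0uM final) MDA-kb2 cultures, 3,000 cells/well, were treated with compounds across 15 concentrations. After 16 hr at 37C with no CO2, cell viability was determined by CellTiter-Fluor fluorescence in the luciferase assay wells.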

Assay [2] in a line: qHTS assay to identify small molecule antagonists of the estrogen receptor beta (ER-beta) signaling pathway - cell viability counter screen (AID 1259382). Note: nearly all actives have a fitted effect of over 55% in size. Note: potency is the fitted concentration of half-maximal effect. The conditions noted are these: ER-beta-UAS-bla HEK293T viability, CellTiter-Glo luminescence, 16 h; series mostly up to 92.4 µM. In short, it runs like this: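 Viability is scored by CellTiter-Glo luminescence (30 min, room temperature) in ER-beta-UAS-bla HEK293T wells already read for reporter fluorescence. Compound exposure lasts 16 hr at 37C alongside 1nM 17-beta-estradiol in charcoal-stripped serum medium.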
Background: qHTS replaces the single test concentration by a dilution series.

A short description of assay [3]: qHTS assay to identify small molecule agonists of the estrogen receptor alpha (ER-alpha) signaling pathway in the presence of an antagonist - cell viability counter screen (AID 1259386).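 Note: cells exposed to compounds for 22 h at 37 °C before the viability read; nearly all actives have a fitted effect of over 30% in size.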 The conditions noted are these: VM7Luc4E2 viability, CellTiter-Fluor fluorescence, 22 h; series mostly up to 92.4 µM. In short, it runs like this:
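In this counter screen, compound effects on VM7Luc4E2 viability were tested in the presence of the antagonist ICI-182,780 at 10.0nM final. Compounds were dosed at 15 concentrations, exposure lasted 22hr, and the CellTiter-Fluor signal was read.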

Assay [4] concerns the target Progesterone receptor (Homo sapiens) (UniProt P06401). Nature of the assay: qHTS assay to identify small molecule agonists of the progesterone receptor (PR) signaling pathway (AID 1346784; calls by dose curve; note: nearly all actives have a fitted effect of over 30% in size). To be noted: PR-UAS-bla HEK293T, beta-lactamase FRET ratio, 16 h; series mostly up to 92.4 µM. An outline of the steps:
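PR-UAS-bla HEK 293T cells (beta-lactamase reporter under UAS) in 2% charcoal-stripped FBS, dosed with 23 nL compound after 6 hr, incubated 16hr at 37C. LiveBLAzer B/G FRET substrate added, fluorescence read after 2 hours.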

The target is the same in assay [5]. The assay is described as follows: qHTS assay to identify small molecule antagonists of the progesterone receptor (PR) signaling pathway (AID 1346795; active = well fitted inhibition curve with a large enough effect in the signal ratio in the repeat runs, not every such curve was filed as active; the % refers to the signal ratio). To be noted: PR-UAS-bla HEK293T, beta-lactamase FRET ratio, 16 h; series mostly up to 92.4 µM. In short, it runs like this:
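PR-UAS-bla HEK293T cells with beta-lactamase reporter under UAS control, in 2% charcoal-stripped FBS, treated with compounds plus 1 nM promegestone (R5020, final) for 16 hr at 37C. Read-out: FRET beta-lactamase substrate fluorescence after 2 hr at room temperature.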

Assay [6] can be described thus: qHTS assay to identify small molecule antagonists of the progesterone receptor (PR) signaling pathway - cell viability counter screen (AID 1346798). Note: nearly all actives have a fitted effect of over 50% in size. The conditions noted are these: PR-UAS-bla HEK293T viability, CellTiter-Glo luminescence, 16 h; series mostly up to 92.4 µM. In short, it runs like this:
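PR-UAS-bla HEK293T cells, 3,000/well in 2% charcoal-stripped FBS medium, dosed with compounds plus R5020 agonist and incubated 16 h at 37C. Viability then measured in the same wells by CellTiter-Glo luminescence after 30 min at RT.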

Assay [7] in a line: qHTS assay to identify small molecule agonists of the progesterone receptor (PR) signaling pathway - cell viability counter screen (AID 1346799; calls by dose curve; note: nearly all actives have a fitted effect of over 45% in size). The conditions noted are these: PR-UAS-bla HEK293T viability, CellTiter-Glo luminescence, 16 h; series mostly up to 92.4 µM. An outline of the steps: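 Counter screen in the PR-UAS-bla HEK293T wells (2% charcoal-stripped FBS, 16 h compound exposure at 37 C) after the bla read. CellTiter-Glo added, 30 min at room temperature, luminescence read as cell viability.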

Assay [8] is described as follows: qHTS assay to identify small molecule antagonists of the TGF-beta/Smad signaling pathway - cell viability counter screen (AID 1346824). Note: nearly all actives have a fitted effect of over 50% in size. To be noted: SBE-bla HEK293T viability, CellTiter-Glo luminescence; series mostly up to 76.8 µM. In short, it runs like this:
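SBE-bla HEK 293T cells were plated overnight at 37 C, then given compounds in DMSO plus TGF-beta1 (added as 0.25 ng/mL solution) for 5 hr. After the bla read, CellTiter-Glo was added to the same wells and luminescence read after 30 min at room temperature.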

The nature of assay [9]: qHTS assay to identify small molecule agonists of the TGF-beta/Smad signaling pathway - cell viability counter screen (AID 1346829). Note: top concentration of the series differs between compounds; nearly all actives have a fitted effect of over 45% in size. The conditions noted are these: SBE-bla HEK293T viability, CellTiter-Glo luminescence, 5 h; series mostly up to 76.8 µM. An outline of the steps:
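SBE-bla HEK 293T cells plated overnight, compound exposure 5 hr at 37 C. Viability read in the same wells by CellTiter-Glo luminescence after 30 min at room temperature, following the beta-lactamase read.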

Assay [10] is described as follows: qHTS assay to identify small molecule agonists of the TGF-beta/Smad signaling pathway (AID 1346859; active = well fitted activation curve with a large enough effect in the signal ratio in the repeat runs, not every such curve was filed as active; the % refers to the signal ratio). The conditions noted are these: SBE-bla HEK293T, TGF-beta/Smad beta-lactamase reporter, 5 h; series mostly up to 76.8 µM. In short, it runs like this:
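SBE-bla HEK293T cells plated overnight, then compound exposure for 5 h at 37 C. Beta-lactamase reporter read with LiveBLAzer B/G FRET substrate after 2 h at room temperature, fluorescence at 405 nm excitation, 460/530 nm emission.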

Assay [11] addresses Thyrotropin-releasing hormone receptor (Homo sapiens) (UniProt P34981). Nature of the assay: qHTS assay to identify small molecule antagonists of the thyrotropin-releasing hormone receptor (TRHR) signaling pathway (AID 1346877; active = well fitted inhibition curve with a large enough effect in the repeat runs, not every such curve was filed as active). To be noted: TRHR-HEK293, TRH-induced calcium fluorescence, antagonist mode; series mostly up to 51.3 µM. In short, it runs like this: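 Kinetic fluorescence (3 min, 1 s resolution) following stimulation with TRH at 1 nM final; HEK293 cells bearing human TRHR; 5 min compound preincubation at RT; concentration-response over 15 points, triplicates.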

For assay [12] the target is unchanged. The assay is described as follows: qHTS assay to identify small molecule agonists of the thyrotropin-releasing hormone receptor (TRHR) signaling pathway (AID 1346891; calls by dose curve). The conditions noted are these: TRHR-HEK293 calcium fluorescence, agonist mode; series mostly up to 57.6 µM. In short, it runs like this: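 HEK293 cells expressing TRHR plated 18 h at 37 C/5% CO2, calcium dye-loaded 2 h at 37 C, then compound added (agonist mode); kinetic calcium fluorescence read 3 min at 1 s intervals; 15 concentrations in triplicate.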

Assay [13] can be described thus: Human pregnane X receptor (PXR) small molecule agonists, qHTS cell viability counter screen (AID 1346977). Note: nearly all actives have a fitted effect of over 50% in size. To be noted: PXR-Luc HepG2 viability, CellTiter-Fluor, 24 h; series mostly up to 92.4 µM. An outline of the steps: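 PXR-Luc HepG2 cells (2,000/well, 5% charcoal-stripped FBS) preincubated 5 hr, then exposed to compounds 24 hr at 37 C. Viability read in the same wells by CellTiter-Fluor fluorescence, reagent added at 23 hr, 1 hr incubation.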

Assay [14] addresses Androgen receptor (Homo sapiens) (UniProt P10275). Nature of the assay: qHTS assay to identify small molecule agonists of the androgen receptor (AR) signaling pathway in the presence of an antagonist (AID 1259381; calls by dose curve; note: nearly all actives have a fitted effect of over 15% in size). The conditions noted are these: MDA-kb2 MMTV-luciferase, AR agonist + nilutamide, 16 h; series mostly up to 92.4 µM. In short, it runs like this:
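Reporter-gene luminescence from MDA-kb2 cells exposed 16hr at 37C (0% CO2) to 15-point compound titrations with 3.0uM final nilutamide as AR antagonist.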

Assay [15] has as its target Estrogen receptor (Homo sapiens) (UniProt P03372). The assay is described as follows: qHTS assay to identify small molecule agonists of the estrogen receptor alpha (ER-alpha) signaling pathway in the presence of an antagonist (AID 1259383; calls by dose curve; note: top concentration of the series differs between compounds; nearly all actives have a fitted effect of over 15% in size). The conditions noted are these: VM7Luc4E2 cells, ERE-luciferase, +ICI-182,780, 22 h; series mostly up to 92.4 µM. An outline of the steps:
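Readout was ERE-driven luciferase luminescence in VM7Luc4E2 cells, which express full-length ER-alpha endogenously. Compounds were tested at 15 concentrations for 22hr alongside 10.0nM ICI-182,780 (final concentration).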

The nature of assay [16]: qHTS assay to identify small molecule agonists or antagonists of the thyroid stimulating hormone receptor (TSHR) signaling pathway - wild type cell line counter screen (AID 1259384; calls by dose curve). The conditions noted are these: HEK293 wild type, cAMP HTRF counter-screen, stronger effect = higher value; series mostly up to 92.4 µM. In short, it runs like this: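 Wild-type HEK293 cells were plated 18 h at 37 C/5% CO2, pin-dosed with compound plus Ro20-1724 medium, held 30 min at room temperature, then given cAMP-d2 and anti-cAMP-cryptate; fluorescence was read after 1 h. Fifteen concentrations, triplicate.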

The target of assay [17] is Thyrotropin receptor (Homo sapiens) (UniProt P16473). The assay is described as follows: qHTS assay to identify small molecule antagonists of the thyroid stimulating hormone receptor (TSHR) signaling pathway (AID 1259385; calls by dose curve; note: nearly all actives have a fitted effect of over 20% in size). The conditions noted are these: TSHR-HEK293 cAMP HTRF, TSH-stimulated antagonist mode; series mostly up to 92.4 µM. In short, it runs like this:
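TSHR-HEK293 cells were plated and held 18 h at 37C/5% CO2, then given compound plus Ro20-1724 and stimulated with TSH at 1.5 ng/mL final. After 30 min at room temperature, cAMP was detected with cAMP-d2/anti-cAMP-cryptate (1 h) by fluorescence.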

A short description of assay [18]: qHTS assay to identify small molecule agonists of the estrogen receptor beta (ER-beta) signaling pathway - cell viability counter screen (AID 1259380). Note: potency is the fitted concentration of half-maximal effect; nearly all actives have a fitted effect of over 30% in size. To be noted: ER-beta-bla HEK293T viability, CellTiter-Glo luminescence, 16 h; series mostly up to 92.4 µM. An outline of the steps: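 Steps: plate ER-beta-UAS-bla HEK293T cells, rest 6 hr; add compounds in DMSO; incubate 16 hr at 37C, 5% CO2; add FRET substrate 2 hr; add CellTiter-Glo, wait 30 min at room temperature; read luminescence.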

Estrogen receptor (Homo sapiens), sequence (P03372 whole entry, looked up): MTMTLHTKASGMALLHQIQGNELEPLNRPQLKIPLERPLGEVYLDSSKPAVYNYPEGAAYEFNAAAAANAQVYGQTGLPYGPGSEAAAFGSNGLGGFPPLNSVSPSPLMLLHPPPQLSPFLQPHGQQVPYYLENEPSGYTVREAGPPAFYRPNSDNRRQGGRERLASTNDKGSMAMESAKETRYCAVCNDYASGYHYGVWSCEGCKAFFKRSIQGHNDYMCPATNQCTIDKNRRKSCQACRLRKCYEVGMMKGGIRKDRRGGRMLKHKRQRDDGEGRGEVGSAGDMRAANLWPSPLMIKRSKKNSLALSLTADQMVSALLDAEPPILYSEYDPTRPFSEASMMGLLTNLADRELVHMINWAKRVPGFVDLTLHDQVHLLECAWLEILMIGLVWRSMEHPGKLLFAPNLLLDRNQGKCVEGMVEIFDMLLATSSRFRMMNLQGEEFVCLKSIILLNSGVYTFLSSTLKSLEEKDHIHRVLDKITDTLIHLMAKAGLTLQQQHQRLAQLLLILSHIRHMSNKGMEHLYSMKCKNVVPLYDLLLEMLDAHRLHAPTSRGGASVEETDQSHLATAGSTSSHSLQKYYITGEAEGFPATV
Thyrotropin receptor (Homo sapiens), sequence (P16473 whole entry, looked up): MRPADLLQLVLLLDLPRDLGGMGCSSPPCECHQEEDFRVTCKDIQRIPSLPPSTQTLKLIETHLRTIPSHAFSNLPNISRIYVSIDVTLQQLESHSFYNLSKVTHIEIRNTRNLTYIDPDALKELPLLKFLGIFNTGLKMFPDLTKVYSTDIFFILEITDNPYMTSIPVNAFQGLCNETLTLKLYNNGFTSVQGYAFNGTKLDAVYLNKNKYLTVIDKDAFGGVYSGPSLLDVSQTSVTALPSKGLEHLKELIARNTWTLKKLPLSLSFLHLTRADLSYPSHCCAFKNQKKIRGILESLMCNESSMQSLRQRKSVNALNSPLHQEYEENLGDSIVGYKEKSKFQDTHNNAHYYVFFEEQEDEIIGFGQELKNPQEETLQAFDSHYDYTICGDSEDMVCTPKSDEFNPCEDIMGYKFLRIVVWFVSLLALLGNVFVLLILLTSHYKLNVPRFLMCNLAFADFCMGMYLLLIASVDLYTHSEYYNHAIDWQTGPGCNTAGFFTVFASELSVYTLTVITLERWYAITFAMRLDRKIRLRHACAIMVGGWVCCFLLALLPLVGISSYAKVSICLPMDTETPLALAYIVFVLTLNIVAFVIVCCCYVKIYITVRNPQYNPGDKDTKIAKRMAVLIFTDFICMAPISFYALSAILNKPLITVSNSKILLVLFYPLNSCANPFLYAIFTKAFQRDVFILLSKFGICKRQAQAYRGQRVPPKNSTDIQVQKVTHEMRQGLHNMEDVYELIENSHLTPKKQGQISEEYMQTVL
Progesterone receptor (Homo sapiens), sequence (P06401 whole entry, looked up): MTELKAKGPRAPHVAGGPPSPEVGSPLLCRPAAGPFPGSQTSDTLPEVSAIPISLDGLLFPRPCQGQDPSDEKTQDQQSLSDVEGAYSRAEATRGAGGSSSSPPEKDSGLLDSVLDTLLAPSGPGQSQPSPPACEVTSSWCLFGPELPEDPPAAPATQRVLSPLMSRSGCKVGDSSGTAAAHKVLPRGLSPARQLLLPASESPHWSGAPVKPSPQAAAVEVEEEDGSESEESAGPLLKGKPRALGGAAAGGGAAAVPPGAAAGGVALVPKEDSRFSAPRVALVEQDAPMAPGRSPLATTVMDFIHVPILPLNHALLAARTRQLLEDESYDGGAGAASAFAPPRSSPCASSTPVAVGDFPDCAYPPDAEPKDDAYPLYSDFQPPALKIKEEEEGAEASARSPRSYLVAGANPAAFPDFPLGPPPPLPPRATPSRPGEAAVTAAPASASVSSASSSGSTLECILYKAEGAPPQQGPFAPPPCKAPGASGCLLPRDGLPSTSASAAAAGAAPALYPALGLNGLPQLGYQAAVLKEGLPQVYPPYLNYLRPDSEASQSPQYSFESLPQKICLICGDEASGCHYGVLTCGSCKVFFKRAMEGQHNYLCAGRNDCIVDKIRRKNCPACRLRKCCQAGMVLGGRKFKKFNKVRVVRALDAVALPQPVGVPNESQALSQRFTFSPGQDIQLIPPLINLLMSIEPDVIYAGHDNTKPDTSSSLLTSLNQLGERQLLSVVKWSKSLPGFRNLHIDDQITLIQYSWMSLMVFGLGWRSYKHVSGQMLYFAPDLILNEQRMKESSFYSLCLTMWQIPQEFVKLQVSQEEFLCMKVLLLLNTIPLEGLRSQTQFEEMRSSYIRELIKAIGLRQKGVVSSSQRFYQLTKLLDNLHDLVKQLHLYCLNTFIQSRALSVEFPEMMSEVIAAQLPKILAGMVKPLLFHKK
Androgen receptor (Homo sapiens), sequence (P10275 whole entry, looked up): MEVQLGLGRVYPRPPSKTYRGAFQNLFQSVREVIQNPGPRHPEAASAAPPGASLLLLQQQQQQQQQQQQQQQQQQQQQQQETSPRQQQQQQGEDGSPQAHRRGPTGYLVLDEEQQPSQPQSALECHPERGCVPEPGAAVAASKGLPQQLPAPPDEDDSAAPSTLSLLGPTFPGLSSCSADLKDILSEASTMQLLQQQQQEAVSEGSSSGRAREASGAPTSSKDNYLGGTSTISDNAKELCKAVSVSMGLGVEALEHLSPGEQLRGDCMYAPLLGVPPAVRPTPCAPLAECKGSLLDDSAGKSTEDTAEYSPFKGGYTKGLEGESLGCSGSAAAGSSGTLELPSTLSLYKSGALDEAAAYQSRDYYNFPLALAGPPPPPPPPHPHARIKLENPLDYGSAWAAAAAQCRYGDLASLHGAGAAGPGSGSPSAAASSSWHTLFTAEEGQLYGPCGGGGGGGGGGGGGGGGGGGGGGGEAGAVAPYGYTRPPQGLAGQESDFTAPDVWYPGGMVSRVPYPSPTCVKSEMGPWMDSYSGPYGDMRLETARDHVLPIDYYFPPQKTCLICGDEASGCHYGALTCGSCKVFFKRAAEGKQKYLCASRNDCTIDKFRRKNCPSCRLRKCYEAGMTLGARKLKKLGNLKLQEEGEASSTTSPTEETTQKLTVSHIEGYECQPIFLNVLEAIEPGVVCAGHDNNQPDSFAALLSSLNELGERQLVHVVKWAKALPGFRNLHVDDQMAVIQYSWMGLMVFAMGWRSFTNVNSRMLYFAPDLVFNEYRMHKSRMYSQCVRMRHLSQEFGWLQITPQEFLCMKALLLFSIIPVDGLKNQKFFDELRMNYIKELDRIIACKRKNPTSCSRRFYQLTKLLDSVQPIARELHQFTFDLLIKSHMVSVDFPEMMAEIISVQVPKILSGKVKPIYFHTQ
Thyrotropin-releasing hormone receptor (Homo sapiens), sequence (P34981 whole entry, looked up): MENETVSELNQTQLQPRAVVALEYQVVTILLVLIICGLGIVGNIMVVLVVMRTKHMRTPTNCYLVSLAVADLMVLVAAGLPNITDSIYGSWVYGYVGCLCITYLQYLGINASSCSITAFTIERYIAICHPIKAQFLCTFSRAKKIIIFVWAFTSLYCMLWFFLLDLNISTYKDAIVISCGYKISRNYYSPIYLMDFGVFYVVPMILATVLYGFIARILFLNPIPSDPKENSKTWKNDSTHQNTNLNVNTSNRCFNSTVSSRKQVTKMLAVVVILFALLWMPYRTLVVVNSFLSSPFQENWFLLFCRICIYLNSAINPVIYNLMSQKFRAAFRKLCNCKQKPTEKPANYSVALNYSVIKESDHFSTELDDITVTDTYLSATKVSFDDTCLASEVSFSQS

Take `Nc1nc(N)nc(-c2cc(Cl)ccc2Cl)n1`: the Potency result in [1], in assay [2], in assay [3], in assay [4], in assay [5] and in [6] was “inactive” each time. In addition, the Potency result in [7], in assay [8], in assay [9], in assay [10], in [11] and in assay [13] was “inactive” in each case. For the same compound, in assay [12], the outcome was inactive.

For the compound `CCCc1ccc(OCC(=O)N2CCN(C(=O)COc3ccc(CCC)cc3OC)CC2)c(OC)c1`, the outcome in assay [14], in assay [16] and in assay [12] was inactive. In addition, the Potency result in assay [2], in assay [15], in [17], in [3], in assay [4] and in assay [5] was “inactive” each time. Further, the Potency entry in assay [6], in [7], in [8], in assay [9], in assay [10] and in [11] was “inactive” each time. In addition, the Potency entry in assay [13] was “inactive”.

Take `COC1=C(OC)C(=O)C(CCCCCCCCCCO)=C(C)C1=O`: the Potency in [18] and in assay [2] was 23.7 µM (active) each time. Also, the outcome in [14] and in assay [12] was inactive. Moreover, the Potency entry in [15], in [4], in [8], in assay [9], in [11] and in assay [13] was “inactive” in each case.

For `CCOc1ccc2ccccc2c1C(=O)N[C@@H]1C(=O)N2[C@@H]1SC(C)(C)[C@@H]2C(=O)O`, the result in assay [14], in [16] and in assay [12] was inactive. The Potency entry in [2], in assay [15], in [17], in assay [3], in [4] and in assay [5] was “inactive” each time. Further, the Potency result in [6], in assay [7], in [8], in assay [9], in assay [11] and in assay [13] was “inactive” throughout.

On to `CCCCCCC1CCCC(=O)O1` (stereo not given), for which the Potency entry in [1], in [2], in assay [17], in [3], in assay [6] and in [7] was “inactive” in each case. The Potency entry in assay [8], in assay [9] and in assay [11] was “inactive” in each case. Also, the compound was called inactive in [16] and in [12].
